# Source: PubChem BioAssay
# HPGD inh = inhibitors of human 15-hydroxyprostaglandin dehydrogenase (HPGD); purified HPGD, NADH fluorescence kinetic, PGE2 substrate; AID 894; actives 4.3% (n = 150,000); Potency, µM, without a hit: top-dose activity change, negative = inhibition, most hits filed as inhibitors; also: potency is read from the fitted curve at half-maximal effect
# Target sequence (P15428 whole entry, looked up): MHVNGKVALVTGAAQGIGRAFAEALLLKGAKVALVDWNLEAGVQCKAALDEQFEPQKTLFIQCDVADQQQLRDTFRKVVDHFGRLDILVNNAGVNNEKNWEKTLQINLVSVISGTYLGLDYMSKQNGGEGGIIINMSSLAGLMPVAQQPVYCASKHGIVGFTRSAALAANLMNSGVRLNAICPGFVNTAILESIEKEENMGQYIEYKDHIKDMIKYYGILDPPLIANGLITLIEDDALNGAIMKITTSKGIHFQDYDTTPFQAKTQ
#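 NADH formation kinetics: reaction with 30 uM PGE2 and 1 mM NAD+ (final), 20 nM enzyme, Tris-HCl pH 8 with Tween 20, after 15 min compound preincubation at room temperature. Fluorescence change, last versus first of five reads.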
# ALDH1A1 block = ALDH1A1 (human) enzyme inhibition | actives 7.3% (n = 220,000) | Potency, µM (top dose mostly 75.3 µM), for inactives: at the top dose activity, negative = inhibition, hits mostly inhibitors | Purified ALDH1A1, NADH fluorescence, propionaldehyde substrate | AID 1030;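 also: potency is read from the fitted curve at half-maximal effect; plate controls were no enzyme wells and a reference inhibitor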
# 12-hLO inh = 12-hLO (ALOX12) enzyme inhibition | purified 12-hLO, xylenol orange hydroperoxide absorbance | Potency, µM (series often up to 57.1 µM), for inactives: top-dose activity change, negative = inhibition, hits mostly inhibitors | actives 0.12% (n = 150,000) | AID 1452; active = well fitted curve in the direction sought with a large enough effect; inconclusive = small, poorly fitted or top-dose-only effect, or another doubt; inactive = no such curve, though single readings can be large; an effect the other way counts as inactive or inconclusive; also: potency is read from the fitted curve at half-maximal effect; nearly all actives have a fitted effect of over 55% in size
#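 Hydroperoxide formation by human 12-lipoxygenase from 40 uM arachidonic acid was followed colorimetrically via ferric-xylenol orange complex, using the 573/405 nm absorbance ratio. Enzyme concentration was 150 nM, with 30 min reaction at room temperature.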
# IMPase inh = membrane-permeable compound that blocks inositol monophosphatase; P97697; CHO-M1 cells, IP1 accumulation, HTRF TR-FRET ratio; inhibition (IP1 accumulation), % at 46.1 µM; 120,000 tested, under 10 active; AID 901; active = well fitted curve in the direction sought with a large enough effect in the signal ratio, not every such curve was filed as active; inconclusive = small, poorly fitted or top-dose-only effect, or a change in a side signal; inactive = no such curve, though single readings can be large or run the other way; the % refers to the signal ratio;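 also: cells stimulated with carbachol in lithium chloride buffer; plate controls were DMSO basal wells for no effect and reference inhibitor wells for full effect; higher means more IMPase inhibition seen as more IP1 and lower FRET ratio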
# Target sequence (P97697 whole entry, looked up): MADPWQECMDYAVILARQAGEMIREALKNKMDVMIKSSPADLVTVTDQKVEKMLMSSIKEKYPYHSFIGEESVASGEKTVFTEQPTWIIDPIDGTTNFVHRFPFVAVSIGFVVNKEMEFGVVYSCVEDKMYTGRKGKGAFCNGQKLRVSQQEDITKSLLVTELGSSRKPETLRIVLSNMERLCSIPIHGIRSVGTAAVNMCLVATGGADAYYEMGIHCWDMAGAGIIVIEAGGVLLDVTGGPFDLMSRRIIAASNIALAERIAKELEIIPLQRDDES
#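 The IP-One HTRF competitive assay in carbachol-stimulated CHO-M1 cells quantifies cellular IP1. Compounds spanned up to 46 uM final, and activity is expressed as AC50 from concentration-response fits of the ratio and donor data.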
# IMPase Li inh = IMPase inhibition in cells with lithium potentiation. actives 0.35% (n = 210,000). CHO-M1 cells, IP1 TR-FRET (IP-One), carbachol + lithium. Potency, µM (top dose mostly 59.4 µM), inactives show at the top dose activity, negative = IMPase inhibition, actives largely listed as inhibitors; active = well fitted curve in the direction sought with a large enough effect; inconclusive = small, poorly fitted or top-dose-only effect, or another doubt; inactive = no such curve, though single readings can be large; an effect the other way counts as inactive or inconclusive;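 also: IP1 builds up when IMPase is blocked and the TR-FRET signal falls; potency is read from the fitted curve at half-maximal effect; plate controls were basal vehicle for no effect and high inhibitor control for full effect; nearly all actives have a fitted effect of over 50% in size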
#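 Lithium-sensitised IP1 accumulation assay; M1-expressing CHO cells treated 30 min at 37C with compound. Competitive antibody detection by time-resolved FRET followed a 10 min room-temperature lysis step.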
# PNC inhibitor = inhibitors of perinucleolar compartment assembly; PC3M PTB-GFP, PNC prevalence imaging, 16 h; active compounds read low; activity change (PNC), negative = inhibition, % at 10 µM; actives 3.1% (n = 140,000);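 active = readout at or below -70, meaning at least 70% loss of cells showing the perinucleolar compartment, a nuclear body marking cancer cells; inconclusive = readout between -30 and a set limit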;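 also: plate controls were DMSO wells for no effect and camptothecin positive control wells for full effect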
#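 PC3M cells stably expressing PTB-GFP, 750–1000 cells/well, treated 16 h at 37 °C with compound (23 nl of library stock), in duplicate. After paraformaldehyde fixation and Hoechst stain, imaged at 20x; PNC prevalence scored by image analysis.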
# * hit, by the source's call; ? = inconclusive; . = no result given; [ ] = dose if it differs, or a comment. Only some compounds are listed: those with a hit (about 11% of all), similar ones and a draw of the others. Unless noted, calls follow the shape of the dose curve; as a rule, active = well fitted inhibition curve with a large enough effect (not every such curve was filed as active); inconclusive = small, poorly fitted or top-dose-only effect, or another doubt; inactive = no such curve, though single readings can be large or run the other way. Unless noted, % is scaled to controls: 0 for no effect and ±100 for the full control effect.
SMILES,HPGD inh,ALDH1A1 block,12-hLO inh,IMPase inh,IMPase Li inh,PNC inhibitor
CC(/C=C/C(=O)c1ccc(C)cc1)=C\c1ccccc1,-15%,-7%,-12%,5,2%[38.3 µM],-1
Cc1ccc(NC(=O)C(NC2CCCc3ccccc32)c2ccccc2)cc1Cl (configuration not stated),-14%,14µM*,-6%,.,11%,1
O=C1CC(Nc2ccc(N3CCOCC3)cc2)C(=O)N1Cc1ccccc1 (configuration not stated),5%,?,?,3,16%,-119*
CCCCc1cc2c(cn1)=C(OC(=O)c1ccc(Cl)nc1)C(C)(OC(=O)CC)C(=O)C=2 (configuration not stated),1%,3.2µM*,-2%[11.4 µM],.,10%,.
O=C(CSCc1cnn(-c2ccccc2)c1-n1cccc1)NCc1ccc2c(c1)OCO2,-13%,?,-12%,-10,26%,-100*
COc1ccccc1OCCCN1C(=O)C(=O)c2cccc(C)c21,.,0%,.,.,-4%,.
O=C(O)C(Cc1cccs1)C(=O)O,-6%,-10%[13.5 µM],5%[11.4 µM],.,0%,.
COC(=O)C(C(=O)Nc1ccc(OC)cc1)C1CCCCCC1 (configuration not stated),-8%,?,-7%,-8,28%[38.3 µM],-81*
COCCn1c(SCC(=O)N(C)C2CCS(=O)(=O)C2)nc2ccccc2c1=O (configuration not stated),.,9%,.,.,2%,.
CC(C)(C)C1CCc2sc(-c3nnc(CCl)o3)cc2C1 (configuration not stated),.,22µM*,.,.,3%,.
CCOC(=O)c1sc(N2C(=O)c3oc4cc(C)c(C)cc4c(=O)c3C2c2ccc(C)cc2)nc1C (configuration not stated),.,.,.,3,.,.
CN1CCN(/N=C/c2ccc(-c3ccccc3)cc2)CC1,.,-4%,.,.,23%,.
O=C(O)c1ccc2c(c1)C(=O)N(Cc1ccccc1)C2=O,14µM*,-11%,3%,0,15%[38.3 µM],-24
COc1ccc(CCC(C)Nc2cccc(F)c2)cc1 (configuration not stated),-18%,10µM*,-2%,5,18%[38.3 µM],-6
O=Cc1ccc(OC2C=CC(C#Cc3ccccc3)OC2CO)cc1 (configuration not stated),.,-14%[13.5 µM],.,.,.,.
CN(C)C(=O)COC(=O)c1cccnc1Nc1ccccc1F,-15%,-10%,2%,13,-2%,-1
Cc1cc(C)c(NC(=O)Nc2ccccc2)c(Cl)c1,-5%,1%,4%,.,-6%,-114*
CC(C)c1ccc(S(=O)(=O)Nc2cc3c(cc2NCc2ccccc2)n(C)c(=O)n3C)cc1,.,.,.,-2,.,.
CC1CC1c1ccc(/C=C(\C#N)C(=O)Nc2ccc(Cl)cc2)o1 (configuration not stated),-19%,?,-3%,.,25%,-125*
Cc1cc(C)cc(C(=O)NC(=S)Nc2ccc(Cc3ccncc3)cc2)c1,-6%,?,8%,.,12%,41
Cc1ccc(NS(=O)(=O)c2cc(C(=O)O)ccc2Cl)cc1C,-3%,5%,-1%,.,.,.
C=CCN(CC=C)S(=O)(=O)c1ccc(NC(=S)NC(=O)c2ccc(-c3ccccc3)cc2)cc1,?,3.2µM*,?,12,-146%[38.3 µM],21
Cc1ccnc(NC(c2cccnc2)c2ccc3cccnc3c2O)c1 (configuration not stated),.,10µM*,.,.,12%,.
CCC(SC1=N/C(=C/c2ccccc2)C(=O)N1c1ccccc1)C(=O)Nc1cc(C)on1 (configuration not stated),?,18µM*,-3%,7,8%,107
CCC1=C2CC[C@H]3C(=O)N(C)C(=O)[C@H]3[C@H]2[C@@]2(C)C(=NCC(=O)OC)OC(=O)N2C1=O,-7%,-2%,0%,.,-8%,.
Cc1ccc(S(=O)(=O)Nc2cccc3ncccc23)s1,28µM*,13µM*,-8%,8,28%[38.3 µM],?
COc1ccc(-c2nc3cnc(OC)nc3n(-c3ccc(OC)cc3)c2=O)cc1,.,?,.,.,0%,.
